KB-V1 MDR tox: qHTS assay for MDR1-selective chemotherapeutics: Primary screen using the drug-selected MDR subline cells KB-V1; Potency, µM (titrated, usually from 46.1 µM), hits mostly cytotoxic; KB-V1 MDR cells viability, CellTiter-Glo, 72 h; 400,000 compounds, 3.4% hits; also: % is scaled to controls: 0 for no effect and ±100 for the full control effect; nearly all actives have a fitted effect of over 60% in size
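Compound-treated KB-V1 multidrug-resistant cells, 72 h, 37 degrees C; viability by CellTiter-Glo. Fitted qHTS curves give the values.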
SW480 rereplic: A quantitative high throughput screen for small molecules that induce DNA re-replication in SW480 colon adenocarcinoma cells. SW480 DNA re-replication, Hoechst DNA content imaging, 48 h. Potency, µM (highest dose often 46.1 µM), for inactives: top-dose re-replication activation, most hits filed as activators. 340,000 compounds, 1.8% hits. AID 624297, 2012; also: % of control where 0% means no effect; nearly all actives have a fitted effect of over 55% in size
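Image-based read-out: total Hoechst fluorescence of nuclei (405 nm excitation, 500-530 nm emission), with hits raising the fraction of high-intensity nuclei. SW480 colon cells incubated 48 hr with compounds at 37 C.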
HT1080 IDH1KD tx: qHTS for induction of synthetic lethality in tumor cells producing 2HG: qHTS for the HT-1080-IDH1KD cell line; HT-1080 IDH1 knockdown viability, ATP luminescence, 48 h; Potency, µM (top dose mostly 46.1 µM), for inactives: at the highest dose activity, negative = toxicity, usual class: cytotoxic; 360,000 compounds, 2% hits;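 also: 0% = DMSO wells and -100% = cell-free medium wells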
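IDH1KD HT-1080 cells, 750/well, RPMI + 5% FBS; compound pinned after 2 h settling; 48 h, 37 °C; CellTiter-Glo luminescence; % activity normalised to DMSO and no-cell wells; curves fitted, classed by r2 and efficacy.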
KB-3-1 cytotox: qHTS assay for MDR1-selective chemotherapeutics: Primary screen using the parental adenocarcinoma cell KB-3-1. KB-3-1 viability, CellTiter-Glo ATP luminescence, 72 h. Potency, µM (series often up to 46.1 µM), hits mostly cytotoxic. 400,000 compounds, 1.4% hits. AID 1347075, 2019; also: % is scaled to controls: 0 for no effect and ±100 for the full control effect; nearly all actives have a fitted effect of over 60% in size
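Parental KB-3-1 adenocarcinoma cells in phenol-red-free DMEM with 10% FBS were pin-treated with compounds at several concentrations, incubated 72 h at 37 °C, and viability read by CellTiter-Glo luminescence; concentration-effect curves were fitted after normalization.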
HT1080-NT tox: qHTS for induction of synthetic lethality in tumor cells producing 2HG: qHTS for the HT-1080-NT fibrosarcoma cell line; Potency, µM (titrated, usually from 46.1 µM), inactives show top-dose activity, negative = less viability, most hits filed as cytotoxic; 360,000 compounds, 1.6% hits; HT-1080-NT fibrosarcoma viability, CellTiter-Glo ATP luminescence, 48 h;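 also: NT is the 2HG producing partner of a matched IDH1 knockdown line; 0% = DMSO-treated cells and -100% = media-only wells without cells; nearly all actives have a fitted effect of over 55% in size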
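Compounds were tested in concentration-response format on HT-1080-NT cells for 48 hours at 37 degrees C. Cell viability came from CellTiter-Glo luminescence; curves were classified by r2, response magnitude and activity.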
MCF10A rereplic: A quantitative high throughput screen for small molecules that induce DNA re-replication in MCF 10a normal breast cells; MCF 10A DNA re-replication, Hoechst nuclear intensity, 48 h; Potency, µM (titrated, usually from 46.1 µM), for inactives: at the highest dose activity, positive = re-replication, most hits filed as activators; 350,000 compounds, 2.9% hits; AID 624296, 2012; also: % of control where 0% means no effect; nearly all actives have a fitted effect of over 50% in size
An asterisk follows results filed as active; i = inactive; ? = inconclusive; nt = no result given; [ ] = remark or other dose. A selection: hits, their analogues and other compounds. The true share with any hit is near 7.9%. Calls follow the shape of the dose curve; as a rule, active = well fitted curve in the direction sought with a large enough effect; inconclusive = small, poorly fitted or top-dose-only effect, or another doubt; inactive = no such curve, though single readings can be large; an effect the other way counts as inactive or inconclusive. Potency is read from the fitted curve at half-maximal effect.

SMILES	KB-V1 MDR tox	SW480 rereplic	HT1080 IDH1KD tx	KB-3-1 cytotox	HT1080-NT tox	MCF10A rereplic
Cc1ccc(C)c(OCC(=O)O/N=C(\N)c2ccccn2)c1	i	-5%	-5%	i	-6%	10µM*
O=C(Nc1nnc(C2CCCCC2)s1)C1CC(=O)N(c2ccc(F)cc2)C1 (centres undefined)	i	-12%	6%	i	8%	3%
CCC(=O)Nc1cccc(NC(=S)NC(=O)c2ccc(C)cc2)c1	?	15%	-13%	i	-6%	4%
CCN(C(=O)COc1ccc2ccc(=O)oc2c1)C1CCCCC1	18µM*	-6%	14%	i	11%	0%
OC(c1cc(F)cc(Cl)c1)c1ncc(-c2ccc3ccccc3c2)[nH]1 (centres undefined)	i	nt	?	i	?	nt
O=C1CCCCC1C(Nc1ccc(Br)cc1)c1ccccc1 (centres undefined)	i	-8%	?	i	-13%	?
O=C(N/N=C/c1cccs1)c1cc(-c2cccc3ccccc23)n[nH]1	?	?	?	?	?	23µM*
CCS(=O)(=O)c1ncc(Cl)c(C(=O)Nc2ccc(S(=O)(=O)N3CCC(C)CC3)cc2)n1	10µM*	?	3.7µM*	?	2.9µM*	1.8µM*
CCOc1ccc(NC(=O)N2CC=C(c3c[nH]c4ccccc34)CC2)cc1	?	nt	nt	23µM*	nt	nt
O=C(NCc1cccnc1)C1CC2c3ccccc3C1c1ccccc12 (centres undefined)	i	0%	0%	i	-2%	6%
Cc1ccc(CNC(=O)COC(=O)c2cncc(Br)c2)cc1	i	-25%	7%	i	11%	-22%
O=c1nccc(NCc2ccco2)[nH]1	i	-33%	18%	?	0%	696%[0.0737 µM]
CCN(c1cccc(C)c1)S(=O)(=O)c1ccc2c(c1)CCN2C(C)=O	23µM*	?	?	?	?	?
CCOc1cc(C(=S)N2CCCC2)ccc1OC(=O)Cc1ccc(F)cc1	i	?	5%	i	10%	-2%
N#CC(C#N)=c1ccc2c(c1)N1C3=C(CCCC3)CC3CCCCC31N=2 (centres undefined)	?	-2%	-1%	?	0%	28%
O=C(CNC(=O)c1ccncc1)N/N=C/c1ccccn1	i	-6%	-1%	i	-3%	1%
COc1ccc(NC(=O)c2cc3ccccc3oc2=O)c(OC)c1	i	0%	4%	i	14%	7%
O=C(NCCN1CCOCC1)c1ccc(CS(=O)(=O)c2ccc(Cl)cc2)o1	?	-5%[9.22 µM]	7%	i	12%	-3%
Cc1ccc(-n2sc3ccccc3c2=O)cc1S(=O)(=O)N1CCCCC1	?	?	?	?	?	16µM*
CCC(C)[C@H](NC(=O)NCc1ccc(Cl)cc1)C(=O)OC (some centres undefined)	21µM*	-4%	0%	i	-5%	-1%
N#Cc1nc(-c2ccc(COc3ccccc3)o2)oc1N1CCCCC1	i	nt	nt	i	nt	nt
Cc1cc(Cl)ccc1N(CC(=O)N(C)Cc1ccccc1)S(C)(=O)=O	?	nt	2%	i	12%	nt
Cc1ccc(-n2nnnc2SCc2nnc(-c3ccccc3Br)o2)cc1	16µM*	23%	-8%	i	0%	28%
COc1cccc(CNc2ncnc3onc(C)c23)c1	i	nt	nt	21µM*	nt	nt
CNc1ccc(C(=O)c2ccccc2C(=O)O)cc1[N+](=O)[O-]	i	1%	-2%	i	0%	-4%
SMILES	KB-V1 MDR tox	SW480 rereplic	HT1080 IDH1KD tx	KB-3-1 cytotox	HT1080-NT tox	MCF10A rereplic
CC(=O)Nc1cc(C(=O)N2CCc3ccccc3C2)ccc1Sc1ccc(C)cc1	?	2%	-15%	i	-3%	21µM*
CCOC(=O)CNC(=O)N(C)[C@H]1C[C@H]2c3[nH]c4ccccc4c3CCN2C(=O)[C@H]1[C@H](C)O	i	nt	24%	i	?	nt
O=C(Cc1ccc(Cl)cc1)Nc1ccc2oc(=O)ccc2c1	i	1%	-17%	i	17%	2%
O=C(COC(=O)c1cc(Cl)cc(Cl)c1)NCCN1C(=O)CSC1=O	i	-38%	-1%	i	-1%	-3%
COc1ccc(C(=O)c2oc3ccccc3c2N)cc1	i	18µM*	0%	i	2%	18µM*
Cc1ccc(C)n1-c1ccc(C(=O)NC2CCN(Cc3ccccc3)CC2)cc1	2.3µM*	?	-11%	?	0%	?
Cc1ccc(S(=O)(=O)N2CCN(S(=O)(=O)c3ccccc3)C2)cc1	?	-2%	-3%	i	1%	5%
O=C1OC(c2ccccc2)C2(CCCC2)C(=O)C12CCCC2 (centres undefined)	i	-1%	-4%	i	5%	-1%
c1ccc(Nc2nc(N3CCCCC3)nc(N3CCNCC3)n2)cc1	21µM*	-3%	?	i	?	-2%
CCOc1cccc(-c2nnc3sc(-c4cc(OC)c(OC)c(OC)c4)nn23)c1	8.2µM*	?	-2%	?	-2%	?
O=c1cc(O)c2sc(Nc3cccc(C(F)(F)F)c3)nc2[nH]1	i	?	8%	i	18%	11%
Cc1ccc(NC(=O)CCC(=O)N/N=C/c2cccs2)cc1	i	9.2µM*	0%	i	2%	2%
N#Cc1cc2c(nc1SCC(=O)Nc1nccs1)CCCCC2	i	13%	?	i	?	3.7µM*
